Hits are enriched below; roughly 7.4% of the tested compounds scored in any of these assays.
Rab9 prom act – qHTS Assay for Rab9 Promoter Activators | Potency, µM (series often up to 9.22 µM), without a hit: at the highest dose activation, negative = inhibition, usual class: activators | Huh7 Rab9 promoter-luciferase reporter, luminescence, 24 h | 2.8% of 320,000 active | AID 485297, 2010; further: % of control where 0% means no effect; nearly all actives have a fitted effect of over 60% in size
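Steps: seed 1500 Huh7 Rab9-luc cells per well, rest 2 h at 37 °C; add compound in DMSO; incubate 24 h; add luciferase reagent, 10 min ambient; read luminescence.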
Luc counter – Counterscreen for Luciferase (Kinase-Glo TM) Inhibition; Luciferin 4-monooxygenase (Photuris pensylvanica), Q27757; Kinase-Glo luciferase, ATP luminescence, 8 min; Potency, µM (doses to about 38.3 µM), for inactives: top-dose activity change, negative = inhibition, usual class: inhibitors; 0.28% of 200,000 active; AID 1379, 2008; further: on the % scale 0 is the no-effect control and ±100 the full control effect; nearly all actives have a fitted effect of over 60% in size
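Inhibition of Kinase-Glo luciferase light generation was assessed at 10 uM ATP in pH 7.2 imidazole buffer, with luminescence measured after eight minutes at ambient temperature.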
FLuc counter – qHTS profiling assay for firefly luciferase inhibitor/activator using purifed enzyme and Km concentrations of substrates (counterscreen for miR-21 project) | Luciferin 4-monooxygenase (Photinus pyralis), P08659 | purified FLuc, Km substrates, luminescence inhibition | Potency, µM (doses to about 57.5 µM), for the others: top-dose activity change, negative = inhibition, usual class: inhibitors | 6.9% of 360,000 active;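 further: plate controls were vehicle for no effect and reference inhibitor for full effect; nearly all actives have a fitted effect of over 55% in size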
Target sequence (P08659 whole entry, looked up): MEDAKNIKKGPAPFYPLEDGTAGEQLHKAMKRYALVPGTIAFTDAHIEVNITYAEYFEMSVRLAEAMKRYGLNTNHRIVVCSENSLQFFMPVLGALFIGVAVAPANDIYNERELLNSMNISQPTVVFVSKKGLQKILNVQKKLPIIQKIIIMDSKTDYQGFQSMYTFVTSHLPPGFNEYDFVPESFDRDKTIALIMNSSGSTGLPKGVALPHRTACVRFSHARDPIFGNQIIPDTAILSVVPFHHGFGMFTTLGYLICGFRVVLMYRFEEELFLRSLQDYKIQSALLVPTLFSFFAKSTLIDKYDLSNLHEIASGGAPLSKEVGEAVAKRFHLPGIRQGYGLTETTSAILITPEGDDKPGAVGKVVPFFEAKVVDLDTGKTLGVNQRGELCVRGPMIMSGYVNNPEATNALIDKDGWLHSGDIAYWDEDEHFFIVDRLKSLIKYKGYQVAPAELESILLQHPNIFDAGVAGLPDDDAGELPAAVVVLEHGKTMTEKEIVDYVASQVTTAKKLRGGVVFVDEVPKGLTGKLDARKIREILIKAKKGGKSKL
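Purified P. pyralis luciferase (10nM final) with 10uM D-luciferin and 10uM ATP (Km levels) in 50mM Tris acetate pH 7.5, 10mM Mg acetate, 0.01% Tween-20, 0.05% BSA; qHTS 6-point titration, ~60 µM downward; luminescence read.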
NPC1 promoter act – qHTS Assay for NPC1 Promoter Activators | 2.4% of 320,000 active | Huh7 NPC1 promoter luciferase reporter, 24 h | Potency, µM (doses to about 9.22 µM), without a hit: at the highest dose activation, hits mostly activators | AID 485313, 2010; further: % of control where 0% means no effect; nearly all actives have a fitted effect of over 60% in size
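In 1536-well qHTS, Huh7 cells harboring an NPC1 promoter–luciferase construct received compound for 24 h; activation was quantified by luminescence following luciferase reagent addition.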
SMN2 splice enh – qHTS Assay for Enhancers of SMN2 Splice Variant Expression; Potency, µM (series often up to 46.1 µM), for the others: at the highest dose activity change, positive = activation, actives largely listed as activators; AID 1458, 2008; 2.8% of 210,000 active; HEK293 SMN2-luciferase splicing reporter, luminescence, 30-36 h; further: % of control where 0% means no effect; nearly all actives have a fitted effect of over 55% in size
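qHTS luciferase splicing reporter: luminescence rises when SMN2 exon 7 is included in transfected HEK293 cells. Compound exposure lasted 30-36 h at 37C, with 4.5 mM final sodium butyrate as control, followed by a ONE-Glo read.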
ELG1 genotoxic – qHTS screen for small molecules that induce genotoxicity in human embryonic kidney (HEK293T) cells expressing luciferase-tagged ELG1. HEK293T ELG1-luciferase reporter, luminescence, 16 h. Potency, µM (top dose mostly 46 µM), inactives show at the top dose activity change, positive = activation, usual class: activators. 1.3% of 330,000 active. AID 504466, 2011; further: % of control where 0% means no effect; nearly all actives have a fitted effect of over 60% in size
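Step 1: seed 2,000 HEK293T ELG1-luciferase cells per well. Step 2: add compound or DMSO, incubate 16 hr at 37 °C. Step 3: ONE-Glo, 30 min at room temperature, read luminescence.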
Numbers without * were called inactive; ? = inconclusive; nt = no result shown; [ ] = another dose, or the depositor's remark. The call rests on the fitted dose curve; in most records, active means well fitted curve in the direction sought with a large enough effect; inconclusive means small, poorly fitted or top-dose-only effect, or another doubt; inactive means no such curve, though single readings can be large; an effect the other way counts as inactive or inconclusive. Potency means the concentration at half of the fitted maximal effect.

SMILES	Rab9 prom act	Luc counter	FLuc counter	NPC1 promoter act	SMN2 splice enh	ELG1 genotoxic
CCOC(=O)c1sc(=S)n(C)c1NC(=O)c1ccccc1C	1.6%	-0.3%	-15.2%	-2.6%	26.7%	2.2%
COc1ccc(C(=O)N/N=C(/C)c2cccc(NC(=O)c3ccccc3F)c2)cc1	23.9%	nt	3.79µM*	?	nt	6.0%
Nc1ccccc1SCc1csc(-c2ccc(Cl)cc2)n1	?	-1.0%[7.66 µM]	13.5µM*	?	-1.5%[9.22 µM]	9.5%
O=C(CCN1C(=O)c2ccc(Br)cc2C1=O)NC1CCCCC1	-2.2%	nt	3.5%	-5.1%	nt	1.9%
CCC(=O)Nc1ccc(NC(=O)CSc2nnnn2Cc2ccccc2)cc1C	7.1%	nt	-13.9%	1.7%	nt	1.8%
O=C(Nc1ccc(CN2CCCCC2)cc1)Nc1ccc(Br)cc1Cl	-5.4%	-1.9%	4.7%	-2.3%	-114.7%	11.9%
COc1ccc(-c2nnc(SCC(=O)N3CCCC3=O)n2N)cc1OC	nt	nt	nt	nt	nt	-0.4%
CC(C)C(=O)Nc1cccc(-c2nc3ccccc3c(=O)o2)c1	0.7%	0.5%	?	-0.7%	-2.6%	2.7%
Cc1cc(NC(=O)c2ccc(Br)o2)ccc1NC(=O)c1ccco1	17.4%	nt	?	9.5%	nt	?
COc1ccc(-n2ncc3c(NCc4cccs4)ncnc32)cc1	1.12µM*	-0.7%	9.53µM*	2.51µM*	?	?
CN(C)/C=N/S(=O)(=O)c1cccn1-c1ncc(C(F)(F)F)cc1Cl	-10.0%	2.1%	-1.0%	-6.2%	12.3%	15.8%
COc1ccc(CCC(C)NCc2cccc(Br)c2)cc1 (configuration not stated)	7.4%	nt	-6.1%	-0.7%	nt	-0.8%
Cc1noc(C)c1COC(=O)CCCc1c[nH]c2ccccc12	5.7%	-2.3%	-3.1%	4.1%	27.7%	-0.8%
COc1cc(NC(=O)c2ccc3c(c2)OCCO3)ccc1NC(=O)c1cccs1	18.1%	-4.6%	5.36µM*	18.4%	20.4%	2.4%
Cc1nnc(SCC(=O)c2ccc(C(C)C)cc2)s1	?	-1.1%	9.53µM*	28.6%	4.8%	9.8%
CCCC1=NN(c2ccc([N+](=O)[O-])cc2)C(=O)/C1=C/N(C)C	1.1%	-2.0%	10.7µM*	18.3%	28.5%	12.7%
CC(C)Cc1csc(NC(=O)C(C)C)c1C(=O)O	0.4%	nt	4.2%	-1.4%	nt	-6.2%
O=C(CC(SCCO)c1ccc(F)cc1)c1ccco1 (configuration not stated)	-0.6%	-19.8%	?	0.7%	14.4%	6.6%
CCOc1ccc(NC(=O)COc2ccccc2)c([N+](=O)[O-])c1	3.55µM*	-4.2%	3.01µM*	?	?	?
COC(=O)C1(C)Cc2cc(OC(C)=O)c(OC(C)=O)cc2N1 (configuration not stated)	-6.8%	nt	-2.0%	-7.4%	nt	11.6%
CCC(=O)/C=C1/Sc2ccc(OC)cc2N1CCO	-16.1%	-4.4%	-4.4%	-0.8%	nt	-0.3%
O=C(/C=C/c1ccccc1Cl)NC1CCCCC1	3.55µM*	nt	10.7µM*	2.82µM*	nt	?
O=C1CCCN1C(=O)COc1ccccc1[N+](=O)[O-]	-2.4%	nt	3.8%	-7.8%	nt	0.5%
Cc1ccc(CSCCNC(=O)c2ccc(NS(C)(=O)=O)cc2)cc1	-4.0%	0.6%	1.3%	0.1%	-4.8%	3.1%
Cc1cc(C)c(C)c(N=Nc2nc3ccccc3n2C)c1C	18.7%	-9.5%	10.7µM*	11.0%	-41.3%	?
SMILES	Rab9 prom act	Luc counter	FLuc counter	NPC1 promoter act	SMN2 splice enh	ELG1 genotoxic
O=C(CCSc1ccccc1)N1CCCC1	2.82µM*	-28.4%	16.9µM*	2.51µM*	11.2µM*	?
O=C(CCc1nnc(CCCCc2ccccc2)o1)N(CCO)Cc1ccccc1	-2.3%	nt	-5.1%	-2.5%	nt	-1.6%
CCc1ccc(C(=O)Cn2ccsc2=N)cc1	0.708µM*	nt	1.35µM*	1.58µM*	nt	?
Cc1ccc(NC(=O)c2cncc(Br)c2)c(O)c1	?	-0.8%	16.9µM*	?	?	-1.4%
CCOc1ccc(NC(=O)Cc2cccc3ccccc23)c([N+](=O)[O-])c1	-4.6%	1.3%	4.9%	-6.7%	-12.5%	-0.7%
Cc1ccnc(N/N=C/c2ccccc2)n1	1.26µM*	-24.7%	7.57µM*	2.51µM*	12.6µM*	?
O=C(O)c1cc(-c2ccc(-c3ccccc3)cc2)nc2cc3ccccc3cc12	nt	-4.4%[7.66 µM]	nt	nt	-1.3%[9.22 µM]	nt
CCc1ccccc1NC(=O)c1cn(C)c(=O)c2ccccc12	nt	nt	0.6%	nt	5.7%	nt
COc1ccc2nc(/N=C/c3cccc(OC)c3O)sc2c1	?	nt	0.953µM*	25.7%	nt	?
O=C(Nc1cccc(-c2nc3ccccc3s2)c1)c1cccs1	3.4%	0.5%	13.5µM*	-2.2%	?	-1.2%
c1ccc(CSc2ccc(-c3ccco3)nn2)cc1	1.78µM*	-6.2%	2.39µM*	3.98µM*	12.6µM*	8.2µM*
O=C(Cc1nc2ccccc2[nH]1)N/N=C/c1ccccc1	8.2%	nt	15.1µM*	5.0%	nt	1.3%
N#C/C(=C\c1ccc(N2CCOCC2)c([N+](=O)[O-])c1)c1nc2ccccc2[nH]1	-0.8%	1.3%	15.1µM*	18.3%	-7.1%	-1.4%
CCc1nnc(NC(=O)CSc2nc(-c3ccccc3)cc(-c3ccc(F)cc3)c2C#N)s1	-1.6%	-3.2%	6.4%	-7.1%	-15.9%	2.0%
COc1ccc(/C=N\NC(=O)c2cccc([N+](=O)[O-])c2)cc1Cn1cc([N+](=O)[O-])cn1	-3.7%	-1.7%	0.4%	-2.1%	nt	-9.8%
